Consider 7 compounds from PubChem BioAssay (Tox21).

Experiment [1] in a line: qHTS RealTime-Glo MT Cell Viability Assay in HEK293 cells - 0 hour (AID 1224880). Further: top concentration of the series differs between compounds; nearly all actives have a fitted effect of over 45% in size. The procedure, abridged:
(§1)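 Luminescence readout at each listed time point; HEK293, 600 cells/well, RealTime-Glo MT reagent added with cells; compounds pinned (23 nL in DMSO) after 5 h at 37 C; continuous culture at 37 C.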
In general terms: Quantitative high-throughput screening tests each substance at several concentrations.

Experiment [2] in a line: A CellTox Green Cytotoxicity Assay to monitor cytotoxicity in HEK293 cells - 32 hour (AID 1224881). Further: nearly all actives have a fitted effect of over 40% in size. The procedure, abridged: (§2)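 Read-out: fluorescence of a cell-impermeant cyanine dye staining DNA of dead cells, proportional to cytotoxicity. HEK293, 600 cells/well with reagent, compound (23 nL DMSO) added after 5 h; reads at 0, 8, 16, 24, 32, 40 h.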
The nature of experiment [3]: A CellTox Green Cytotoxicity Assay to monitor cytotoxicity in HepG2 cells - 0 hour (AID 1224882). Further: nearly all actives have a fitted effect of over 35% in size. The procedure, abridged:
(§3)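 HepG2, 600 cells/well premixed w/ CellTox Green; 5 h settle, 37 C/5% CO2; pintool cpd add (DMSO); 37 C, 40 h; fluorescence read at 0, 8, 16, 24, 32, 40 h.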

Experiment [4] in a line: A CellTox Green Cytotoxicity Assay to monitor cytotoxicity in HepG2 cells - 32 hour (AID 1224883). Further: nearly all actives have a fitted effect of over 50% in size. The procedure, abridged: as §3
The nature of experiment [5]: A CellTox Green Cytotoxicity Assay to monitor cytotoxicity in HEK293 cells - 8 hour (AID 1224884). Further: nearly all actives have a fitted effect of over 35% in size. The gist of the method:
as §2

The nature of experiment [6]: qHTS RealTime-Glo MT Cell Viability Assay in HepG2 cells - 16 hour (AID 1224885). Further: nearly all actives have a fitted effect of over 50% in size. The gist of the method: (§4)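 Cell number in HepG2 cultures estimated from NanoLuc luminescence generated by metabolic reduction of a prosubstrate by living cells. The homogeneous, nonlytic format allowed repeated reads at 0, 8, 16, 24, 32 and 40 h of compound exposure.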
Experiment [7] can be described thus: qHTS RealTime-Glo MT Cell Viability Assay in HEK293 cells - 24 hour (AID 1224886). Further: nearly all actives have a fitted effect of over 50% in size. Further: potency means the concentration at half of the fitted maximal effect. The procedure, abridged:
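Homogeneous bioluminescent viability format in HEK293 cells (600 cells/well). Following 5 h at 37 C/5% CO2, 23 nL compound was pintooled; the signal was measured repeatedly during 40 h incubation.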

The nature of experiment [8]: qHTS RealTime-Glo MT Cell Viability Assay in HEK293 cells - 8 hour (AID 1224887). Further: top concentration of the series differs between compounds; nearly all actives have a fitted effect of over 50% in size. The procedure, abridged:
as §1

Experiment [9] is described as follows: A CellTox Green Cytotoxicity Assay to monitor cytotoxicity in HEK293 cells - 16 hour (AID 1224888). Further: nearly all actives have a fitted effect of over 35% in size. The procedure, abridged: as §2
Experiment [10] is described as follows: qHTS RealTime-Glo MT Cell Viability Assay in HepG2 cells - 0 hour (AID 1224889). Further: nearly all actives have a fitted effect of over 50% in size. The procedure, abridged:
as §4

Experiment [11] is described as follows: A CellTox Green Cytotoxicity Assay to monitor cytotoxicity in HepG2 cells - 8 hour (AID 1224890). Further: nearly all actives have a fitted effect of over 45% in size. The procedure, abridged:
as §3

Experiment [12] can be described thus: qHTS assay to identify small molecule antagonists of the estrogen receptor alpha (ER-alpha) signaling pathway using the BG1 cell line in the presence of 0.1 nM 17-beta-estradiol - cell viability counter screen (AID 1259241). Further: nearly all actives have a fitted effect of over 40% in size. The procedure, abridged: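 VM7Luc4E2 cells (endogenous ER-alpha, 4×ERE-luciferase), hormone-starved 5 days in charcoal-stripped FBS, were treated with compounds plus 0.1 nM 17beta-estradiol for 22 hr at 37C; viability read in same wells as CellTiter-Fluor live-cell protease fluorescence.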

Experiment [13] in a line: qHTS assay to identify small molecule antagonists of the androgen receptor (AR) signaling pathway using the MDA cell line in the presence of 0.5 nM R1881 - cell viability counter screen (AID 1259242). Further: nearly all actives have a fitted effect of over 45% in size. The procedure, abridged: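 Live-cell protease fluorescence, CellTiter-Fluor, 30 min at 37C. Cells: MDA-kb2, 3,000/well, preincubated 5 hr. Compounds plus 0.5 nM R1881 final, 16 hr, 37C, 0% CO2.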

Experiment [14] has as its target Estrogen receptor (Homo sapiens) (UniProt P03372). In words: qHTS assay to identify small molecule antagonists of the estrogen receptor alpha (ER-alpha) signaling pathway using the BG1 cell line in the presence of 0.1 nM 17-beta-estradiol (AID 1259244). Further: nearly all actives have a fitted effect of over 50% in size. Further: potency means the concentration at half of the fitted maximal effect. The gist of the method: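 Luminescence after ONE-Glo (30 min, room temperature) measured ERE-luciferase activity in VM7Luc4E2 cells treated 22 h with compound and 0.1 nM final 17beta-estradiol as stimulator.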

A short description of experiment [15]: qHTS assay to identify small molecule HDAC inhibitors (AID 1259364).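 Further: wild-type HCT-116 cells with endogenous class I/II HDAC activity; top concentration of the series differs between compounds; nearly all actives have a fitted effect of over 45% in size.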 The procedure, abridged: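 HCT-116 (wild type), 1,500 cells/well, overnight; compound 2 hr 37C 5% CO2; HDAC-Glo I/II reagent 30 min RT; luminescence readout.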
The nature of experiment [16]: qHTS assay to identify small molecule HDAC inhibitors - cell viability counter screen (AID 1259365). The gist of the method: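 Wild-type HCT-116 cells were seeded at 1,500 per well, incubated overnight at 37 C, then exposed to compounds in DMSO for 2hr. Viability was read by CellTiter-Glo luminescence after 30min at room temperature.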
Experiment [17] in a line: qHTS assay to identify small molecule antagonists of the sonic hedgehog signaling (Shh) pathway - cell viability counter screen (AID 1259367). Further: nearly all actives have a fitted effect of over 55% in size. Further: potency means the concentration at half of the fitted maximal effect. The gist of the method:
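CellTiter-Fluor signal in conditioned medium-stimulated 3T3 Gli1-Luc cells, 23 hr compound exposure, 37C.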

Experiment [18] in a line: qHTS assay to identify small molecule phospholipidosis (PLD) inducers (AID 1259344; active means well fitted curve in the direction sought with a large enough effect; an effect the other way counts as inactive or inconclusive). The procedure, abridged:
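Accumulated phospholipid, stained red by LipidTOX during 24 h compound treatment of HepG2 cells at 37 C, is quantified from images as pit number and intensity, normalised per cell using Hoechst-stained nuclei.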

The nature of experiment [19]: qHTS assay to identify small molecule agonists of the sonic hedgehog signaling (Shh) pathway - cell viability counter screen (AID 1259366). Further: nearly all actives have a fitted effect of over 50% in size. Further: potency means the concentration at half of the fitted maximal effect. The gist of the method:
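NIH/3T3-derived 3T3 Gli1-Luc cells (stable Gli1-responsive firefly luciferase reporter) were seeded, rested 4 hr at 37 C/5% CO2, then exposed to compounds in DMSO for 24 hr; viability was read by CellTiter-Fluor fluorescence in the same wells.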

Each structure is given as a SMILES string. Several values for one entry are separate records, joined by “and”; a condition that tells them apart may be missing. Identical values can stand only once. Results filed as inconclusive are left out. Activity calls are given as the source filed them. Unless noted, the call rests on the fitted dose curve; in most records, active means well fitted curve in the direction sought with a large enough effect in the repeat runs; inconclusive means weak or mixed curves; inactive means no such curve, though single readings can be large; an effect the other way counts as inactive or inconclusive.

Sequence of Estrogen receptor (Homo sapiens) (P03372 whole entry, looked up): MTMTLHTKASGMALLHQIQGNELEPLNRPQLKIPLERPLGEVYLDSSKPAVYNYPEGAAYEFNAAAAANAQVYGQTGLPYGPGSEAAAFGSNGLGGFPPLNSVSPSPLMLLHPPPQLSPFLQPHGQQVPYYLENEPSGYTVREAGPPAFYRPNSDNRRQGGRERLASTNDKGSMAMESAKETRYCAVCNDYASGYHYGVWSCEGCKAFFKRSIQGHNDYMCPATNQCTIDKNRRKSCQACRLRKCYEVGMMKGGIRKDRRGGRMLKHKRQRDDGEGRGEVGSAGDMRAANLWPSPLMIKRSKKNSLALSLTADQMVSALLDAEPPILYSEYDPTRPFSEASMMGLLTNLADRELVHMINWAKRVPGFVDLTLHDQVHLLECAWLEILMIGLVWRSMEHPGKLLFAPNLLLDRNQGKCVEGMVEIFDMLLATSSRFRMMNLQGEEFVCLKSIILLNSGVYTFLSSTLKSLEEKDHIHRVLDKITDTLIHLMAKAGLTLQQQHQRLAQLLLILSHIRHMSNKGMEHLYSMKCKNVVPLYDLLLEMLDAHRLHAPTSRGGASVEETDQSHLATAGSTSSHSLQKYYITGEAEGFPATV

For `NNC(=S)NN`, the Potency result in [1], in experiment [2], in experiment [3], in [4], in [5] and in [6] was “inactive” each time. The Potency result in [7], in experiment [8], in [9], in experiment [10], in experiment [11] and in experiment [12] was “inactive” each time. Further, the Potency result in experiment [13], in experiment [14], in experiment [15] and in experiment [17] was “inactive” each time. For the same compound, the compound was classed as inactive in [16].
With `CC1(C)C(C=C(Cl)Cl)C1C(=O)OC(C#N)c1cccc(Oc2ccccc2)c1` (centres undefined), the Potency result in [1], in experiment [2], in [3], in experiment [4], in experiment [5] and in [6] was “inactive” in each case. The Potency entry in [7], in experiment [8], in experiment [9], in experiment [10], in experiment [11] and in experiment [12] was “inactive” in each case. The Potency result in experiment [13], in experiment [14], in experiment [15], in experiment [19] and in [17] was “inactive” throughout. The outcome in experiment [18] and in experiment [16] was inactive.
On to `Oc1c(Cl)c(Cl)c(Cl)c(Cl)c1Cl`, for which the Potency entry in [1], in experiment [2], in [3], in [4], in [5] and in [6] was “inactive” throughout. Besides, the Potency result in experiment [7], in experiment [8], in [9], in experiment [10], in [11] and in experiment [12] was “inactive” in each case. Further, the Potency result in experiment [13], in [15], in experiment [19] and in experiment [17] was “inactive” each time. Besides, in experiment [14], the Potency was 30 µM (active) and 30.6 µM (active). For the same compound, the compound was classed as inactive in [16].
For the compound `CC(C)C(=O)OCC(C)(C)C(OC(=O)C(C)C)C(C)C` (centres undefined), the Potency entry in experiment [1], in [2], in experiment [3], in [4], in experiment [5] and in [6] was “inactive” in each case. Further, the Potency result in [7], in experiment [8], in [9], in [10], in [11] and in [12] was “inactive” throughout. Besides, the Potency entry in [13], in [14], in experiment [19] and in experiment [17] was “inactive” each time. Further, the call in experiment [16] was inactive.
As for `O=[N+]([O-])c1cccc2ccccc12`, the Potency result in [1], in [2], in experiment [3], in experiment [4], in experiment [5] and in [6] was “inactive” each time. The Potency result in experiment [7], in [8], in experiment [9], in experiment [10], in experiment [11] and in experiment [12] was “inactive” in each case. The Potency entry in experiment [13], in [14], in experiment [19] and in experiment [17] was “inactive” each time. The call in experiment [16] was inactive.
On to `CCOCN(C(=O)CCl)c1c(C)cccc1CC`, for which the Potency result in experiment [1], in experiment [2], in [3], in experiment [4], in experiment [5] and in experiment [6] was “inactive” throughout. Besides, the Potency result in experiment [7], in experiment [8], in [9], in experiment [10], in [11] and in experiment [12] was “inactive” in each case. In addition, the Potency entry in experiment [13] and in experiment [15] was “inactive” in each case. Besides, the Potency in experiment [14] was 45.9 µM (active) and 48.6 µM (active); in experiment [19], 57.7 µM (active) and 30.6 µM (active); in experiment [17], 54.5 µM (active). In experiment [16], the call was inactive.
As to `Cc1c(COC(=O)[C@@H]2[C@H](/C=C(\Cl)C(F)(F)F)C2(C)C)cccc1-c1ccccc1`, the Potency entry in experiment [1], in [2], in [3], in [4], in experiment [5] and in experiment [6] was “inactive” in each case. Besides, the Potency entry in [8], in experiment [9], in [10], in experiment [11], in experiment [12] and in [13] was “inactive” in each case. Besides, the Potency result in experiment [14], in experiment [15], in experiment [19] and in experiment [17] was “inactive” in each case. Also, the Potency in [7] is 21.4 µM (active). In addition, the outcome in experiment [16] was inactive.
